Results taken from PubChem BioAssay (Tox21).
Inconclusive results are not listed. Where a call stands in place of a potency, no number is given. Activity calls are given as the source filed them. Unless noted, calls come from the whole dose curve; as a rule, active = well fitted curve in the direction sought with a large enough effect in the repeat runs; inconclusive = weak or mixed curves; inactive = no such curve, though single readings can be large; an effect the other way counts as inactive or inconclusive.

Tests used:
[1] = qHTS assay for small molecule agonists of the p53 signaling pathway (AID 651631; calls by dose curve; note: nearly all actives have a fitted effect of over 15% in size; note: potency is the fitted concentration of half-maximal effect)
How it was run: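 Testing took place in human colorectal HCT-116 cells with stable p53RE-driven beta-lactamase. After 16 h of compound exposure at 37 °C, a FRET substrate was added and fluorescence recorded 2 h later.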

[2] = qHTS assay for small molecules that induce genotoxicity in human embryonic kidney cells expressing luciferase-tagged ATAD5 (AID 651632); note: nearly all actives have a fitted effect of over 15% in size; note: potency is the fitted concentration of half-maximal effect
How it was run: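 Genotoxicity read-out via ATAD5-luciferase: HEK293T cells, 16 hr compound incubation at 37C, Amplite detection.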

[3] = qHTS assay for small molecule agonists of the p53 signaling pathway - cell viability (AID 651633; calls by dose curve; note: nearly all actives have a fitted effect of over 30% in size; note: potency is the fitted concentration of half-maximal effect)
How it was run: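 Viability counter-read: CellTiter-Glo luminescence (30 min, room temperature) in the same p53RE-bla plates. These plates had been exposed to compounds for 16 h at 37 C.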

[4] = qHTS assay for small molecules that induce genotoxicity in human embryonic kidney cells expressing luciferase-tagged ATAD5 - cell viability (AID 651634; calls by dose curve; note: nearly all actives have a fitted effect of over 25% in size)
How it was run: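 Live-cell protease activity (CellTiter-Fluor, fluorescence) indicates viability. HEK293T cells with luciferase-tagged ATAD5; 15.5 hr compound treatment at 37C.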

[5] = qHTS assay for small molecule disruptors of the mitochondrial membrane potential - cell viability (AID 720634; calls by dose curve; note: nearly all actives have a fitted effect of over 20% in size; note: potency is the fitted concentration of half-maximal effect)
How it was run: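 Human hepatoma HepG2 cells were treated for 1 hr with test chemicals, then given m-MPI dye and CellTiter-Glo. Cell viability reflects luminescence proportional to cellular ATP.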

[6] = qHTS assay to test for compound auto fluorescence at 590 nm (red) in HepG2 cells (AID 720674)
How it was run: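 We screened compounds on adherent HepG2 cells, incubating them for an hour at 37 C in 5% CO2 before reading emission at 590 nm under 540 nm excitation; values reflect equivalence to Rose Bengal sodium fluorescence.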

[7] = qHTS assay to test for compound auto fluorescence at 535 nm (green) in HepG2 cells (AID 720675)
[8] = qHTS assay to test for compound auto fluorescence at 460 nm (blue) in HEK293 cells (AID 720678)
How it was run: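 Cells were seeded and left to adhere for 4-5 hr at 37C. Compounds were then pin-transferred. After an overnight incubation at 37C under 5% CO2, intrinsic fluorescence at 405/460 nm was measured and referenced to triamterene.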

[9] = qHTS assay to test for compound auto fluorescence at 590 nm (red) in HEK293 cells (AID 720679)
How it was run: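 Each well held 2,000 HEK293 cells in medium containing 10% dialyzed FBS. Following 4-5 hr attachment at 37C, 23 nL test compound or DMSO was added; plates sat overnight, and red fluorescence (540/590nm) was recorded.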

[10] = qHTS assay for small molecule disruptors of the mitochondrial membrane potential (AID 720635); note: potency is the fitted concentration of half-maximal effect
How it was run: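 Mitochondrial membrane potential tracked with Mito-MPS dye, red aggregates (ex 540/em 590 nm) against green monomers (ex 490/em 535 nm). Compound treatment 1 hr at 37C, dye 30 min in HepG2.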

SMILES	Potency [1]	Potency [2]	Potency [3]	Potency [4]	Potency [5]	outcome [6]	outcome [7]	outcome [8]	outcome [9]	Potency [10]
CCOP(=S)(Oc1cnc(C(C)(C)C)nc1)OC(C)C (stereo not drawn)	inactive	inactive	inactive	inactive	inactive	inactive	inactive	inactive	inactive	
CN/C(=N\[N+](=O)[O-])NCC1CCOC1 (stereo not drawn)	inactive		inactive	inactive	inactive	inactive	inactive	inactive	inactive	
CCOP(=S)(OCC)Oc1cc(-c2ccccc2)on1	inactive	inactive	inactive	inactive		inactive	inactive	inactive	inactive	
O=[N+]([O-])c1cccc2cccnc12	inactive		inactive		inactive	inactive	inactive	inactive	inactive	
CNCC(=O)c1ccc(O)c(O)c1	inactive		inactive	inactive	inactive	inactive	inactive	inactive	inactive	inactive
COc1cccc(C(=O)NN(C(=O)c2cc(C)cc(C)c2)C(C)(C)C)c1C	inactive	inactive	inactive	inactive		inactive	inactive	inactive	inactive	
CCCCCCBr	inactive		inactive	inactive	inactive	inactive	inactive	inactive	inactive	inactive
CC1=C(C(=O)Nc2ccccc2)S(=O)(=O)CCO1	19.3 µM (active)	inactive	inactive		inactive	inactive	inactive	inactive	inactive	
COc1cccc2c1cc([N+](=O)[O-])c1c(C(=O)O)cc3c(c12)OCO3	2.43 µM (active)	inactive	inactive		inactive	inactive	inactive	inactive	inactive	48.6 µM (active)
CC(C=O)Cc1ccc2c(c1)OCO2 (stereo not drawn)	inactive	inactive	inactive	inactive	inactive	inactive		inactive	inactive	
CN(N=O)C(N)=O	inactive	inactive	inactive	inactive	inactive	inactive		inactive	inactive	
CN1CCN(C(=O)O[C@H]2c3nccnc3C(=O)N2c2ccc(Cl)cn2)CC1	inactive	inactive	inactive	inactive	inactive	inactive		inactive	inactive	
CC(C)[N+](=O)[O-]	inactive	inactive	inactive	inactive		inactive	inactive	inactive	inactive	
c1cc2c(c(N3CCNCC3)c1)OCCO2	inactive	inactive	inactive	inactive	inactive	inactive		inactive	inactive	
Cc1cc(C)nc(Nc2ccccc2)n1	inactive	inactive	inactive	inactive	inactive	inactive	inactive	inactive	inactive	
COc1cc2c(cc1OC)[C@@]13CCN4CC5=CCO[C@H]6CC(=O)N2[C@H]1[C@H]6[C@H]5C[C@H]43	inactive	inactive	inactive	inactive	inactive	inactive	inactive	inactive	inactive	
O=c1oc2ccccc2c(O)c1C1CCCc2ccccc21 (stereo not drawn)	inactive	inactive	inactive	inactive		inactive	inactive	inactive	inactive	13.7 µM (active)
O=C1c2ccccc2C(=O)c2ccccc21	inactive	inactive	inactive	inactive	inactive	inactive		inactive	inactive	
COC(=O)c1c(C(F)F)nc(C(F)(F)F)c(C2=NCCS2)c1CC(C)C	inactive	inactive	inactive	inactive		inactive	inactive	inactive	inactive	
O=[N+]([O-])c1ccc(CBr)cc1	inactive		inactive	inactive	inactive	inactive	inactive	inactive	inactive	
CCOP(=S)(OCC)SCSc1ccc(Cl)cc1		inactive	inactive	inactive	inactive	inactive	inactive	inactive	inactive	inactive

SMILES	Potency [1]	Potency [2]	Potency [3]	Potency [4]	Potency [5]	outcome [6]	outcome [7]	outcome [8]	outcome [9]	Potency [10]
CCCCc1ccc(O)cc1		inactive	inactive	inactive	inactive	inactive	inactive	inactive	inactive	48.5 µM (active)
CC1(C)COP(Oc2ccccc2)OC1		inactive	inactive	inactive	inactive	inactive	inactive	inactive	inactive	inactive
COC(=O)C1=CCCN(C)C1		inactive	inactive	inactive	inactive	inactive	inactive	inactive	inactive	inactive
COP(=S)(OC)Oc1c(Cl)cc(C)cc1Cl		inactive	inactive	inactive	inactive	inactive	inactive	inactive	inactive	24.3 µM (active)
Cc1ncc2n1-c1ccc(Cl)cc1C(c1ccccc1F)=NC2		26.6 µM (active)	inactive	inactive	inactive	inactive	inactive	inactive	inactive	
COc1cc(C[C@@H](C)N)c(OC)cc1C		inactive	inactive	inactive	inactive	inactive	inactive	inactive	inactive	inactive
COc1cc(OC)nc(NC(=O)NS(=O)(=O)c2ncccc2OCC(F)(F)F)n1		inactive	inactive	inactive	inactive	inactive	inactive	inactive	inactive	inactive
CC1(C)C(=O)NC(=O)NC1=O		inactive	inactive	inactive	inactive	inactive	inactive	inactive	inactive	inactive
OCCBr		inactive	inactive	inactive	inactive	inactive		inactive	inactive	inactive
O=[N+]([O-])c1cccc(O)c1		inactive	inactive	inactive	inactive	inactive	inactive	inactive	inactive	43.4 µM (active)
CNC(=O)Oc1c(C(C)(C)C)cc(C)cc1C(C)(C)C		inactive	inactive	inactive	inactive	inactive	inactive	inactive	inactive	
C[N+](C)=CCl		inactive	inactive	inactive	inactive	inactive	inactive	inactive	inactive	
c1coc(-c2nc3ccccc3[nH]2)c1	inactive			inactive		inactive	inactive	inactive	inactive	
CC(Oc1ccc(Oc2ncc(C(F)(F)F)cc2Cl)cc1)C(=O)O (stereo not drawn)		inactive	inactive	inactive	inactive	inactive	inactive	inactive	inactive	
C=CCC1=C(C)[C@@H](OC(=O)[C@@H]2[C@@H](C=C(C)C)C2(C)C)CC1=O		inactive	61.1 µM (active)	inactive	61.1 µM (active)	inactive	inactive	inactive	inactive	15.4 µM (active)
COc1cc(OC)nc(NC(=O)NS(=O)(=O)c2ncccc2C(=O)N(C)C)n1		inactive	inactive	inactive	inactive	inactive	inactive	inactive	inactive	inactive
O=C(O)c1cccc(Cl)c1		inactive	inactive	inactive	inactive	inactive	inactive	inactive	inactive	
ClC(Cl)Br		inactive	inactive	inactive	inactive	inactive	inactive	inactive	inactive	inactive
CC(C)CC#N		inactive	inactive	inactive	inactive	inactive	inactive	inactive	inactive	inactive
O=C(Nc1ccccc1)c1ccccc1I		inactive	inactive	inactive	inactive	inactive	inactive	inactive	inactive	
COc1ncc(F)c2nc(S(=O)(=O)Nc3c(F)cccc3F)nn12		inactive	inactive	inactive	inactive	inactive	inactive	inactive	inactive	
